Values without a mark were called inactive. A call without a number means that no potency is given here. Active and inactive are the calls of the source. The call rests on the fitted dose curve; in most records, active means well fitted curve in the direction sought with a large enough effect in the repeat runs; inconclusive means weak or mixed curves; inactive means flat fitted curve, though single readings scatter.
assay: qHTS assay to test for compound auto fluorescence at 460 nm (blue) in HEK293 cells (AID 720678); details: blue autofluorescence 405/460 nm; series mostly up to 91.3 µM; further: potency means the concentration at half of the fitted maximal effect
Method in brief: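 HEK293 cells (2,000 per well, medium with 10% dialyzed FBS) attached for 4-5 hr at 37C, then received compound and stood overnight at 37C, 5% CO2. Blue fluorescence was read at Ex/Em 405/460 nm and expressed relative to triamterene.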
Tags describe the fitted curve by direction and shape or compound fluorescence and quenching.

SMILES	Potency	fluorescence, % of triamterene
C=C1CCC2CC1C2(C)C (centres undefined)	inactive	–
CN1CCCC(CC2c3ccccc3Sc3ccccc32)C1 (centres undefined)	–	0.136% [at 18.6 µM]
CC(C)c1nc(CN(C)C(=O)N[C@H](C(=O)N[C@@H](Cc2ccccc2)C[C@H](O)[C@H](Cc2ccccc2)NC(=O)OCc2cncs2)C(C)C)cs1	inactive	–
CN1CCCC(n2nc(Cc3ccc(Cl)cc3)c3ccccc3c2=O)CC1 (centres undefined)	inactive	–
O=C(O)CCCCCCCCCCCBr	inactive	–
CCCCN1CCCC1C(=O)Nc1c(C)cc(C)cc1C (centres undefined)	inactive	–
CCOC(=O)C1=C(C)NC(C)=C(C(=O)OC)C1c1cccc(Cl)c1Cl (centres undefined)	inactive	–
Oc1cc2c(cc1O)[C@H]1c3ccc(O)c(O)c3OC[C@@]1(O)C2	inactive	–
CN(C)CCC=C1c2ccccc2C=Cc2ccccc21	inactive	–
CN(C(=O)CN(CCO)CC(=O)N(C)C(C)(C)Cc1ccccc1)C(C)(C)Cc1ccccc1	–	0.252% [at 18.6 µM]
CC(=O)c1ccc([N+](=O)[O-])cc1	inactive	–
CCCCCCCCCCCCCCN(CCO)CCO	inactive	–
COc1cc(C(=O)NC2CCN(C)CC2)ccc1Nc1ncc2c(n1)N(C1CCCC1)CC(F)(F)C(=O)N2C	inactive	–
CC1=C(Br)C(=O)C(Br)=C/C1=C(/c1ccccc1S(=O)(=O)O)c1cc(Br)c(O)c(Br)c1C	inactive	–
COc1ccccc1NC(=O)c1cc2ccccc2cc1O	39.8 µM [fluorescent] (active)	–
O=C(O)c1cccc(-c2noc(-c3ccccc3F)n2)c1	inactive	–
O=C1c2ccccc2C(=O)N1CCc1noc(-c2ccc(CN3CCCCCC3)s2)n1	inactive	–
CCCCC(CC)CN (centres undefined)	inactive	–
OCCN1CCN(CCCN2c3ccccc3Sc3ccc(Cl)cc32)CC1	–	-0.38% [at 18.6 µM]
Cc1cc(=O)c2c(O)c3c(O)cc(=O)c4c3c3c(cc(O)c1c23)C(C)(C)C=4O	inactive	–
C[C@@H]1CC(=O)NN=C1c1ccc(NN=C(C#N)C#N)cc1	inactive	–
C[C@H]1c2cccc(O)c2C(O)=C2C(=O)[C@]3(O)C(O)=C(C(N)=O)C(=O)[C@@H](N(C)C)[C@@H]3[C@@H](O)[C@@H]21	inactive	–
NNC(=O)CP(=O)(c1ccccc1)c1ccccc1	inactive	–
c1ccc(C[n+]2cccc3ccccc32)cc1	inactive	–
CC1CC(OC(=O)C(O)c2ccccc2)CC(C)(C)N1C (centres undefined)	inactive	–
COc1ccccc1N1CCN(CC(O)COc2cccc3ccccc23)CC1 (centres undefined)	inactive	–
CN1C(=O)OC(C)(C)C1=O	inactive	–
CC1=C(CC=O)C(C)(C)CCC1	inactive	–

assay: qHTS assay to test for compound auto fluorescence at 590 nm (red) in HEK293 cells (AID 720679); details: red autofluorescence 540/590 nm; series mostly up to 91.3 µM
Method in brief: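 HEK293 cells (2,000/well, medium with 10% dialyzed FBS) attached for 4-5 hr at 37C, received 23 nL compound and were incubated overnight at 37C, 5% CO2. Red fluorescence was then read at 540/590nm Ex/Em, referenced to Rose Bengal sodium.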

SMILES	outcome	fluorescence, % of fluorescent control
C=C1CCC2CC1C2(C)C (centres undefined)	inactive	–
CC(C)c1nc(CN(C)C(=O)N[C@H](C(=O)N[C@@H](Cc2ccccc2)C[C@H](O)[C@H](Cc2ccccc2)NC(=O)OCc2cncs2)C(C)C)cs1	inactive	–
O=C(O)CCCCCCCCCCCBr	inactive	–
CCCCN1CCCC1C(=O)Nc1c(C)cc(C)cc1C (centres undefined)	inactive	–
Cc1ccccc1N=C(N)Nc1ccccc1C	inactive	–
CCOc1ccccc1O[C@H](c1ccccc1)[C@H]1CNCCO1	inactive	–
CCOC(=O)c1ccc(C#Cc2ccc3c(c2)C(C)(C)CCS3)nc1	inactive	–
C=C/C(C)=C/C/C=C(\C)CCC=C(C)C	inactive	–
CCOC(=O)C1=C(C)NC(C)=C(C(=O)OC)C1c1cccc(Cl)c1Cl (centres undefined)	inactive	–
Oc1cc2c(cc1O)[C@H]1c3ccc(O)c(O)c3OC[C@@]1(O)C2	inactive	–
CN(C)CCC=C1c2ccccc2C=Cc2ccccc21	inactive	–
CN(C(=O)CN(CCO)CC(=O)N(C)C(C)(C)Cc1ccccc1)C(C)(C)Cc1ccccc1	–	0.0938% [at 18.6 µM]
CC(=O)c1ccc([N+](=O)[O-])cc1	inactive	–
COc1cc(C(=O)NC2CCN(C)CC2)ccc1Nc1ncc2c(n1)N(C1CCCC1)CC(F)(F)C(=O)N2C	inactive	–
CC1=C(Br)C(=O)C(Br)=C/C1=C(/c1ccccc1S(=O)(=O)O)c1cc(Br)c(O)c(Br)c1C	inactive	–
COc1ccccc1NC(=O)c1cc2ccccc2cc1O	inactive	–

SMILES	outcome	fluorescence, % of fluorescent control
O=C(Nc1cccc2c(=O)cc(-c3nn[nH]n3)oc12)c1ccc(OCCCCc2ccccc2)cc1	inactive	–
O=C(O)c1cccc(-c2noc(-c3ccccc3F)n2)c1	inactive	–
O=C1c2ccccc2C(=O)N1CCc1noc(-c2ccc(CN3CCCCCC3)s2)n1	inactive	–
Oc1c(I)cc(I)c2cccnc12	inactive	–
OCCN1CCN(CCCN2c3ccccc3Sc3ccc(Cl)cc32)CC1	–	-0.0409% [at 18.6 µM]
Cc1cc(=O)c2c(O)c3c(O)cc(=O)c4c3c3c(cc(O)c1c23)C(C)(C)C=4O	inactive	–
C[C@@H]1CC(=O)NN=C1c1ccc(NN=C(C#N)C#N)cc1	inactive	–
C[C@H]1c2cccc(O)c2C(O)=C2C(=O)[C@]3(O)C(O)=C(C(N)=O)C(=O)[C@@H](N(C)C)[C@@H]3[C@@H](O)[C@@H]21	inactive	–
NNC(=O)CP(=O)(c1ccccc1)c1ccccc1	inactive	–
CN(C)CCN1C(=O)c2ccccc2N(C)c2ccccc21	inactive	–
C[C@]1(Cn2ccnn2)[C@H](C(=O)O)N2C(=O)C[C@H]2S1(=O)=O	inactive	–
c1ccc(C[n+]2cccc3ccccc32)cc1	inactive	–
CC1CC(OC(=O)C(O)c2ccccc2)CC(C)(C)N1C (centres undefined)	inactive	–
COc1ccccc1N1CCN(CC(O)COc2cccc3ccccc23)CC1 (centres undefined)	inactive	–
CN1C(=O)OC(C)(C)C1=O	inactive	–

— PubChem BioAssay (Tox21)
